Publication PMC5540273 (PLoS ONE, 2017)

How the values were obtained:
Settings in all cases: concentration: 1 μM, replicates: in singlicate; n = 1
[1] = system: T1, NIM1
T1 construct: gene MGC42105

[2] = system: NLK
[3] = system: T2, OSR1
T2 construct: gene OXSR1

[4] = system: PAK1
[5] = system: PAK2
[6] = system: PAK3
[7] = system: PAK4
[8] = system: PAK6
[9] = system: PAK7
[10] = system: T3, PCTK1
T3 construct: gene CDK16
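Also: KINOMEscan kinase panel screen.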

Row | Compound | %Inh [1] [%] | %Inh [2] [%] | %Inh [3] [%] | %Inh [4] [%] | %Inh [5] [%] | %Inh [6] [%] | %Inh [7] [%] | %Inh [8] [%] | %Inh [9] [%] | %Inh [10] [%]
1 | Cn1cc(-c2ccc3c(c2)CCN3C(=O)Cc2cccc(F)c2)c2c(N)ncnc21 [GSK2603358] | 24 | 0 | 37 | 0 | 0 | 31 | 0 | 0 | 0 | 4
2 | COc1cccc(-c2ccc3c(NC(=O)C4CC4)n[nH]c3n2)c1 [SB-710903] | 46 | 49 | 13 | 0 | 0 | 1 | 0 | 0 | 8 | 10
3 | Oc1cc(Nc2ccnc3cc(I)ccc23)ccc1F [GW552771] | 17 | 58 | 8 | 0 | 0 | 17 | 0 | 0 | 0 | 3
4 | Cl.c1ccc(-c2ccc3c(Nc4ccc5[nH]ncc5c4)ccnc3c2)nc1 [GW440137] | 14 | 28 | 5 | 10 | 0 | 0 | 0 | 3 | 0 | 2
5 | CN(C)Cc1ccc(-c2ccc3c(Nc4ccc(Oc5ccccn5)cc4)ccnc3c2)o1 [GW567148] | 23 | 0 | 15 | 0 | 0 | 22 | 0 | 0 | 0 | 3
6 | COc1cc(Nc2nccc(-c3c(-c4cccc(NC(=O)c5c(F)cccc5F)c4)nn4ncccc34)n2)cc(OC)c1OC [GSK327238] | 0 | 82 | 19 | 70 | 9 | 36 | 0 | 11 | 41 | 11
7 | CNC(=O)c1ccccc1Nc1nc(Nc2ccc(N3CCOCC3)cc2)ncc1Cl.Cl [GSK1576028] | 41 | 26 | 35 | 71 | 61 | 100 | 78 | 66 | 83 | 11
8 | Cl.NC(=O)c1cccc(Nc2nccc(Nc3ccc(Oc4c(Cl)cccc4Cl)c(Cl)c3)n2)c1 [GW659009] | 7 | 0 | 15 | 34 | 8 | 72 | 0 | 0 | 0 | 0
9 | CSc1cccc2c(-c3ccncn3)c(-c3ccc(F)cc3)nn12 [GW514786] | 19 | 70 | 8 | 11 | 25 | 19 | 0 | 3 | 0 | 2
10 | COc1ccc(-c2coc3ccc(-c4nnc(SCc5ccc(OC)c(C(F)(F)F)c5)o4)cc23)cc1 | 0 | 10 | 3 | 0 | 3 | 22 | 1 | 17 | 3 | 0
11 | COc1cc(Nc2nccc(-c3c(-c4cccc(NC(=O)c5c(F)cccc5F)c4)nn4ccccc34)n2)cc(OC)c1OC [GSK323521] | 39 | 0 | 4 | 11 | 5 | 44 | 9 | 7 | 6 | 3
12 | CCn1c(-c2nonc2N)nc2c(C#CC(C)(C)O)nc(OC[C@H](N)c3ccccc3)cc21 [GSK943949] | 0 | 7 | 0 | 0 | 0 | 27 | 94.6 | 97.9 | 98 | 0
13 | Nc1ncnc2c1nc(-c1ccccc1)n2-c1ccccc1 [SKF-97293] | 66 | 0 | 39 | 29 | 56 | 27 | 16 | 8 | 0 | 9
14 | O=C(NC1CCN(c2ccnc(Nc3ccc(F)cc3)n2)C1)c1cc2ccccc2s1 (centres unmarked) [GSK1379716] | 34 | 31 | 11 | 18 | 16 | 19 | 0 | 0 | 4 | 0
15 | O=C(Nc1cccc(-c2nn3ccccc3c2-c2ccnc(Nc3cccc(F)c3)n2)c1)c1c(F)ccc(F)c1Cl [GSK357952] | 7 | 46 | 2 | 0 | 2 | 16 | 0 | 0 | 15 | 0
16 | Cc1cccc(NC(=O)Nc2ccc(Oc3ncnc4ccn(C)c34)cc2)c1 | 0 | 0 | 0 | 0 | 0 | 0 | 0 | 0 | 0 | 0

Row | Compound | %Inh [1] [%] | %Inh [2] [%] | %Inh [3] [%] | %Inh [4] [%] | %Inh [5] [%] | %Inh [6] [%] | %Inh [7] [%] | %Inh [8] [%] | %Inh [9] [%] | %Inh [10] [%]
17 | O=C(Nc1cccc(-c2nn3ccccc3c2-c2ccnc(Nc3cccc(C(F)(F)F)c3)n2)c1)c1c(F)cccc1F [GSK292658] | 2 | 33 | 19 | 9 | 6 | 21 | 0 | 0 | 0 | 2
18 | Clc1ccc(-c2nn3ncccc3c2-c2ccnc(Nc3ccc4c(c3)OCCO4)n2)cc1 [GW829116] | 0 | 61 | 0 | 0 | 28 | 0 | 0 | 2 | 0 | 0
19 | Cl.c1ccc(-c2ccc3c(Nc4ccc5[nH]ccc5c4)ccnc3c2)nc1 [GW440138] | 29 | 36 | 4 | 0 | 0 | 0 | 0 | 0 | 0 | 0
20 | C[C@@H]1CC[C@@H](C(=O)Nc2ccccc2)CN1c1cc(-c2ccc3c(N)n[nH]c3c2)nc(N)n1 [GSK2286062] | 23 | 11 | 10 | 20 | 6 | 0 | 0 | 0 | 6 | 0
21 | COc1cc(Nc2ncc3c(C)nc(-c4cc5ccccc5[nH]4)n3n2)cc(OC)c1OC [GW869516] | 0 | 0 | 0 | 5 | 22 | 69 | 33 | 23 | 28 | 0
22 | CC(=O)Nc1nc2cnc(Nc3cc(NC(=O)c4cccc(C5(C#N)CC5)c4Cl)ccc3C)nc2s1 | 6 | 33 | 0 | 12 | 0 | 0 | 7 | 0 | 9 | 6
23 | Cn1cc(-c2ccc3c(c2)CCN3C(=O)Cc2cccc(Cl)c2)c2c(N)ncnc21 [GSK2606590] | 0 | 0 | 16 | 17 | 22 | 46 | 0 | 0 | 9 | 0
24 | COCCOCCOc1cc2ncc3c4ccc(C#N)cc4[nH]c3c2cc1OC | 48 | 19 | 0 | 18 | 22 | 21 | 19 | 10 | 1 | 0
25 | O=C(Nc1cccc(-c2nn3ncccc3c2-c2ccnc(Nc3ccccc3)n2)c1)c1c(F)cccc1F [GSK198271] | 4 | 95.1 | 16 | 24 | 16 | 31 | 0 | 1 | 0 | 10
26 | COc1ccc(Nc2nccc(N3CCC(NC(=O)Nc4cccc(OC)c4)C3)n2)cc1 (centres unmarked) [GSK1379742] | 22 | 0 | 0 | 44 | 27 | 0 | 0 | 0 | 0 | 4
27 | CC(=O)N1CCN(c2ccc(Nc3nccc(-c4sc(C(C)C)nc4-c4cccc(NS(=O)(=O)c5cccc(Cl)c5)c4)n3)cn2)CC1 [GSK1660437] | 0 | 91.8 | 5 | 72 | 90.1 | 57 | 0 | 0 | 0 | 98.6
28 | Cc1ccc(C(=O)N2CC[C@@H](O)C2)cc1-n1c(C)cc(OCc2ccc(F)cc2F)c(Br)c1=O | 0 | 4 | 0 | 0 | 0 | 0 | 0 | 0 | 0 | 0
29 | c1ccc(-c2n[nH]cc2Nc2ccnc3ccccc23)nc1 [GW694077] | 25 | 53 | 7 | 6 | 50 | 1 | 20 | 0 | 2 | 4
30 | O=c1[nH]cc(-c2ccc(N3CCOCC3)cc2)c2sc(-c3cn[nH]c3)cc12 [GSK2276055] | 30 | 0 | 1 | 8 | 26 | 0 | 0 | 17 | 31 | 4
31 | COc1ccc(Nc2nccc(NCCNC(=O)c3cc4ccccc4s3)n2)cc1 [GSK1379896] | 4 | 49 | 10 | 7 | 0 | 2 | 0 | 1 | 0 | 1
32 | Fc1ccc(-c2ncn(C3CCNCC3)c2-c2ccnc(Oc3ccc(-c4ccccc4)cc3)n2)cc1 [SB-245391] | 42 | 52 | 36 | 25 | 18 | 22 | 14 | 25 | 0 | 16
